In PMC7862700, “An all-to-all approach to the identification of sequence-specific readers for epigenetic DNA modifications on cytosine” one finds binding signal data, which are given here for one sequence.

Experiment in all cases: DAPPL (digital affinity profiling via proximity ligation, sequencing); 10 mM Tris-HCl pH 7.5, 50 mM NaCl, 1 mM DTT, 4% glycerol, room temperature, 30 min; GST-TFs on glutathione beads, 16-mer random dsDNA library, 0.1% formaldehyde crosslink after washing; high values mean tight binding
One assay addresses T1, FEV (Homo sapiens, UniProt Q99581 1-238).
T1 sequence: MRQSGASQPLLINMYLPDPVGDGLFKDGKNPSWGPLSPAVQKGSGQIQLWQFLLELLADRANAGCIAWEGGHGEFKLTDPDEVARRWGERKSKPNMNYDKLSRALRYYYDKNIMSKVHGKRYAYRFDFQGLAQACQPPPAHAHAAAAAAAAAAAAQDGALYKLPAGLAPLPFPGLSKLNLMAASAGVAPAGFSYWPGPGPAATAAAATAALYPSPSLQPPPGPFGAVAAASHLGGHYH
The conditions noted are these: protein: recombinant; tags: N-terminal GST; dsDNA, one strand shown. Put shortly: (§1)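 Human transcription factors carrying a GST fusion were produced in yeast, bound to glutathione beads, tagged with DNA barcodes and pooled together with a tag-only sample. Each pool was held with 200 nmole of a random double-stranded 16-mer DNA library in Tris/NaCl/DTT/glycerol buffer for 30 min at room temperature, then washed, crosslinked in 0.1% formaldehyde, proximity-ligated with BsaI/T4 ligase (1 h, 37 °C), PCR-amplified and sequenced on an Illumina NextSeq500. Binding signal is the read frequency of each hexamer for a given factor divided by its frequency in the tag-only sample.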

The target in another assay is ETV5 (Homo sapiens, UniProt P41161 1-510). The conditions noted are these: protein: recombinant; tags: N-terminal GST; dsDNA, one strand shown. Put shortly: as §1
The target in a further assay is HSF1 (Homo sapiens, UniProt Q00613 1-529). The conditions noted are these: protein: recombinant; tags: N-terminal GST; chain copies: 3; dsDNA, one strand shown. Put shortly: as §1
The target in a further assay is T2, SPIC (Homo sapiens, UniProt Q8N5J4 1-248).
T2 sequence: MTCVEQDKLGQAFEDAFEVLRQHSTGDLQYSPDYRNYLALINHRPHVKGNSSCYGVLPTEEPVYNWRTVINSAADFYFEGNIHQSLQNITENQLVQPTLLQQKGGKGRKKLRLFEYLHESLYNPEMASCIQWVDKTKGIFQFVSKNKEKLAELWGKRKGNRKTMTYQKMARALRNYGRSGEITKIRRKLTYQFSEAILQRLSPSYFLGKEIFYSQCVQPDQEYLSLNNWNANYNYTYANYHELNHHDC
The conditions noted are these: protein: recombinant; tags: N-terminal GST; dsDNA, one strand shown. The procedure, abridged: as §1

Another assay addresses ELF4 (Homo sapiens, UniProt Q99607 1-663). The conditions noted are these: protein: recombinant; tags: N-terminal GST; dsDNA, one strand shown. Put shortly:
as §1

The target in a further assay is T3, ELK4 (Homo sapiens, UniProt P28324-2 1-405).
T3 sequence: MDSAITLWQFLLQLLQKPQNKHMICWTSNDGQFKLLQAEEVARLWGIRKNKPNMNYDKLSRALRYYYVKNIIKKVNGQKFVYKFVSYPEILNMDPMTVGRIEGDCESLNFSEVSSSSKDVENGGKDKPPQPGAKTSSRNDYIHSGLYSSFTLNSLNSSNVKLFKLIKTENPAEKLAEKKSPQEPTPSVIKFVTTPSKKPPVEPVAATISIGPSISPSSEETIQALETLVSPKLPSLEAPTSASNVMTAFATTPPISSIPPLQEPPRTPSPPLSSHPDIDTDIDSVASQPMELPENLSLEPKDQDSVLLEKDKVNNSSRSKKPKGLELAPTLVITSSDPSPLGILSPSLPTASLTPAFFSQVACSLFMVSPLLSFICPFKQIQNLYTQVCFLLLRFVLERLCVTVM
The note with it: protein: recombinant; tags: N-terminal GST; dsDNA, one strand shown. The procedure, abridged: as §1

The next assay has as its target T4, ETV2 (Homo sapiens, UniProt O00321 1-342).
T4 sequence: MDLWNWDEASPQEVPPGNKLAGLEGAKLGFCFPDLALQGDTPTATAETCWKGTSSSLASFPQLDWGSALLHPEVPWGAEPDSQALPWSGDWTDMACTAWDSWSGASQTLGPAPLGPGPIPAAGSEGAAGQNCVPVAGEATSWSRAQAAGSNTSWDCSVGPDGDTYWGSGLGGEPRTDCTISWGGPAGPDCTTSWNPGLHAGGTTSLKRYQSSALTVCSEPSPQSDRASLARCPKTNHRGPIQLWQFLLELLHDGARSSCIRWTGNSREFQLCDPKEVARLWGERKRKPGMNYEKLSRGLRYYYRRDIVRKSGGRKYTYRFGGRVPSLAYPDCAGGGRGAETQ
The note with it: protein: recombinant; tags: N-terminal GST; dsDNA, one strand shown. The procedure, abridged: as §1

The target in the next assay is T5, ELF3 (Homo sapiens, UniProt P78545 1-371).
T5 sequence: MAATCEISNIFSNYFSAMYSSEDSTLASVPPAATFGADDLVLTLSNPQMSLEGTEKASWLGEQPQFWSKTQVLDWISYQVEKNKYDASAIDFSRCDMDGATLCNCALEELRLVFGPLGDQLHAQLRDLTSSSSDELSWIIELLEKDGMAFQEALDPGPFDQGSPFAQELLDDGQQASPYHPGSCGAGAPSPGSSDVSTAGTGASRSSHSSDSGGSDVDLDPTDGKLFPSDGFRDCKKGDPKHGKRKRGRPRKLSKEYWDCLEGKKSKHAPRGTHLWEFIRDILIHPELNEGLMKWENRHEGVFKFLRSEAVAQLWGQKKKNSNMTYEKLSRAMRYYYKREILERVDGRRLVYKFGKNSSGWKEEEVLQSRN
The conditions noted are these: protein: recombinant; tags: N-terminal GST; dsDNA, one strand shown. The procedure, abridged:
as §1

The target of a further assay is CRX (Homo sapiens, UniProt O43186 1-299). The note with it: protein: recombinant; tags: N-terminal GST; dsDNA, one strand shown. The procedure, abridged:
as §1

In the next assay the target is ETV1 (Homo sapiens, UniProt P50549 1-477). The note with it: protein: recombinant; tags: N-terminal GST; dsDNA, one strand shown. Put shortly:
as §1

For another assay, the target named is T6, ERF (Homo sapiens, UniProt P50548 1-548).
T6 sequence: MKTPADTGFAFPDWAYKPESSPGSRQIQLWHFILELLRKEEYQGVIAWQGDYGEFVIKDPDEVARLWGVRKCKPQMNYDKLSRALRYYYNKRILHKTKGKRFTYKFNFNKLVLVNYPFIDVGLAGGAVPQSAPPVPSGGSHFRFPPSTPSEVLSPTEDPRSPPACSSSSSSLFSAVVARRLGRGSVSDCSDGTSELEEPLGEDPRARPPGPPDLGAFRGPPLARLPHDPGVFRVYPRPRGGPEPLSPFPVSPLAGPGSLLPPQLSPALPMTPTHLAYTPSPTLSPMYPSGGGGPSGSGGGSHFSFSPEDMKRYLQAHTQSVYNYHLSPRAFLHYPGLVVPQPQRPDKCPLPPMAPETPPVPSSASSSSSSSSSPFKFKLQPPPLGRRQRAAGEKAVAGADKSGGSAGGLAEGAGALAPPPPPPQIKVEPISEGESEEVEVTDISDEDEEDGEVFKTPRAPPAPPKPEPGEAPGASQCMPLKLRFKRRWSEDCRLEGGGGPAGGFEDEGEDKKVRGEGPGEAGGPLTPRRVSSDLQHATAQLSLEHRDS
The note with it: protein: recombinant; tags: N-terminal GST; dsDNA, one strand shown. Put shortly:
as §1

In a further assay the target is T7, ETV3L (Homo sapiens, UniProt Q6ZN32 1-361).
T7 sequence: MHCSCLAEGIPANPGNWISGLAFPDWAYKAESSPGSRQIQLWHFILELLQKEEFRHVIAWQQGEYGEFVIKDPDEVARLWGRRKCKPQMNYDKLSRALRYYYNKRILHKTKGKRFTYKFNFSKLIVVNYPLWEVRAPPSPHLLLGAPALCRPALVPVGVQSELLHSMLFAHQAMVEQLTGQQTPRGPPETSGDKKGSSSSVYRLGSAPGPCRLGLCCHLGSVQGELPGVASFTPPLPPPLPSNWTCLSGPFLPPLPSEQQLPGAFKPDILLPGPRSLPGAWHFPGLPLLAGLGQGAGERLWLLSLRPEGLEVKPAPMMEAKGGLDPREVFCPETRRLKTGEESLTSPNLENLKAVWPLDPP
The conditions noted are these: protein: recombinant; tags: N-terminal GST; dsDNA, one strand shown. The procedure, abridged:
as §1

The target of another assay is T8, ETS2 (Homo sapiens, UniProt P15036 1-469).
T8 sequence: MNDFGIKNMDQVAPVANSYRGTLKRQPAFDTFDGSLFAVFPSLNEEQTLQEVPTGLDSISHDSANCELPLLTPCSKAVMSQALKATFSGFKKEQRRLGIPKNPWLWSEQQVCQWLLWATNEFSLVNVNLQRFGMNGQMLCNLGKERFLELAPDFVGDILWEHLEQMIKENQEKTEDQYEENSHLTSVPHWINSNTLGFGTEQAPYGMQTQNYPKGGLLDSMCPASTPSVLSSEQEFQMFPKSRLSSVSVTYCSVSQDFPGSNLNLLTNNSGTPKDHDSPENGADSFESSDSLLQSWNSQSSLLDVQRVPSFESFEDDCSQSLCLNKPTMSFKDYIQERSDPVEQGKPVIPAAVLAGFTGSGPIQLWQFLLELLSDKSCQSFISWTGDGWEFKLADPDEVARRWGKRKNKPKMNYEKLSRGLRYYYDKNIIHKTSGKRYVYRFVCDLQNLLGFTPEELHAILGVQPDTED
The conditions noted are these: protein: recombinant; tags: N-terminal GST; dsDNA, one strand shown. Put shortly: as §1

Another assay addresses T9, SPDEF (Homo sapiens, UniProt O95238 1-335).
T9 sequence: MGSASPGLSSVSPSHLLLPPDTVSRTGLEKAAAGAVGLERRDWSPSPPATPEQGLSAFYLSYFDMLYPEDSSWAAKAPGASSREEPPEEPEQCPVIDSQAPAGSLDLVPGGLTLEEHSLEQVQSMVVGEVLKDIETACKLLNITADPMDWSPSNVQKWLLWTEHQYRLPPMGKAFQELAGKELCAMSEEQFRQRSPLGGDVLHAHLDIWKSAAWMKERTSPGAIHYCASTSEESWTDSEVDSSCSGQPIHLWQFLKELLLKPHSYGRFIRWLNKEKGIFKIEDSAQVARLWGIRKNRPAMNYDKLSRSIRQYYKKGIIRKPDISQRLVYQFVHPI
The conditions noted are these: protein: recombinant; tags: N-terminal GST; dsDNA, one strand shown. The procedure, abridged: as §1

The next assay addresses T10, ETV7 (Homo sapiens, UniProt Q9Y603 1-341).
T10 sequence: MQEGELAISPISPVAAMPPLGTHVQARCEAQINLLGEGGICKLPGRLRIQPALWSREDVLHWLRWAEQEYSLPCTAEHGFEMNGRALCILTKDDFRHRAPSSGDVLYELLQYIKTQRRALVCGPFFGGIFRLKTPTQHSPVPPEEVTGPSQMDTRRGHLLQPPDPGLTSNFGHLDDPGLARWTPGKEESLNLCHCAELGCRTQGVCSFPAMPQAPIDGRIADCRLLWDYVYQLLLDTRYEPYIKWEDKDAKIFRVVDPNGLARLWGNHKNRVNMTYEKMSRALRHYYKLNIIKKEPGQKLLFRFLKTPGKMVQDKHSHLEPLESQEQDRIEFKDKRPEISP
The conditions noted are these: protein: recombinant; tags: N-terminal GST; dsDNA, one strand shown. The procedure, abridged: as §1

For the next assay, the target named is T11, ELF5 (Homo sapiens, UniProt Q9UKW6-2 1-255).
T11 sequence: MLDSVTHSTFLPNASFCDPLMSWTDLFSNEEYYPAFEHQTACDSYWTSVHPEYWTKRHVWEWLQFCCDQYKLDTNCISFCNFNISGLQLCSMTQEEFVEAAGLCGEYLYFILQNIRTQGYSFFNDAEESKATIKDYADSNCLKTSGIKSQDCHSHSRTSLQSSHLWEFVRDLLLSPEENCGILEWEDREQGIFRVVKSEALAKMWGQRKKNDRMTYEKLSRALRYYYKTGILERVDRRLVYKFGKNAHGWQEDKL
The note with it: protein: recombinant; tags: N-terminal GST; dsDNA, one strand shown. Put shortly: as §1

The next assay has as its target T12, ETV3 (Homo sapiens, UniProt P41162-2 1-143).
T12 sequence: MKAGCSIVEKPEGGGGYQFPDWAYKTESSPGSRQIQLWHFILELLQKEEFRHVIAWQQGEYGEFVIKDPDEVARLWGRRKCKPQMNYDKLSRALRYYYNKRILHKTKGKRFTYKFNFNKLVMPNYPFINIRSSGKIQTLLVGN
The conditions noted are these: protein: recombinant; tags: N-terminal GST; dsDNA, one strand shown. The procedure, abridged: as §1

For a further assay, the target named is ETV6 (Homo sapiens, UniProt P41212 1-452). The note with it: protein: recombinant; tags: N-terminal GST; dsDNA, one strand shown. The procedure, abridged:
as §1

Chain of ETV5 (P41161 whole entry): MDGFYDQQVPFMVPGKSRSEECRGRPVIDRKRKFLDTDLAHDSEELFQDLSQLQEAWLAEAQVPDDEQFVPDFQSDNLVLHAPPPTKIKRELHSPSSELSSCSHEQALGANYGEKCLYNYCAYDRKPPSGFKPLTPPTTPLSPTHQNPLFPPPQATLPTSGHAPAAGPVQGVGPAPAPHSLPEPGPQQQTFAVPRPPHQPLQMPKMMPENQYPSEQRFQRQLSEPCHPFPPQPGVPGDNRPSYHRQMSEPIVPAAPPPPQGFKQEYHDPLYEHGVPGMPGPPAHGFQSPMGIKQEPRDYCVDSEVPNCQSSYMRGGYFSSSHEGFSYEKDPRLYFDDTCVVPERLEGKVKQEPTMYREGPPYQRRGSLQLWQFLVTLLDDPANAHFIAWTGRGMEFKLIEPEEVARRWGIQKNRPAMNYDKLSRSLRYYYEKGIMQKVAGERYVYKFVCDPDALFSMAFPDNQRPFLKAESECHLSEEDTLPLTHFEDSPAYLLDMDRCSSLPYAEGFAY
Chain of HSF1 (Q00613 whole entry): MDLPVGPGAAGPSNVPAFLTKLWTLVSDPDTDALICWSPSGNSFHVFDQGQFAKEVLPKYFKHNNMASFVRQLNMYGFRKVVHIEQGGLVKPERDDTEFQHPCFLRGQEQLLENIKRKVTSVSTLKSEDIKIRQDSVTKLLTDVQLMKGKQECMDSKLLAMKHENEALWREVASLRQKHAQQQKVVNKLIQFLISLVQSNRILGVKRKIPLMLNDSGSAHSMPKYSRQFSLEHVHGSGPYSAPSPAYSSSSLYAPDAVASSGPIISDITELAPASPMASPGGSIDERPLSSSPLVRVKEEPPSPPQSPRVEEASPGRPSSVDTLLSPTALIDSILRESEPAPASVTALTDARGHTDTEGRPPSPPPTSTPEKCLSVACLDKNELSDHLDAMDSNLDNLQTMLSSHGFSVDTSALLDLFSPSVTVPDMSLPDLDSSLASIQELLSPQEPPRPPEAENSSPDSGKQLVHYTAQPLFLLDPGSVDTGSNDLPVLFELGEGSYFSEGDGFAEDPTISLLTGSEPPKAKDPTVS
Chain of ELF4 (Q99607 whole entry): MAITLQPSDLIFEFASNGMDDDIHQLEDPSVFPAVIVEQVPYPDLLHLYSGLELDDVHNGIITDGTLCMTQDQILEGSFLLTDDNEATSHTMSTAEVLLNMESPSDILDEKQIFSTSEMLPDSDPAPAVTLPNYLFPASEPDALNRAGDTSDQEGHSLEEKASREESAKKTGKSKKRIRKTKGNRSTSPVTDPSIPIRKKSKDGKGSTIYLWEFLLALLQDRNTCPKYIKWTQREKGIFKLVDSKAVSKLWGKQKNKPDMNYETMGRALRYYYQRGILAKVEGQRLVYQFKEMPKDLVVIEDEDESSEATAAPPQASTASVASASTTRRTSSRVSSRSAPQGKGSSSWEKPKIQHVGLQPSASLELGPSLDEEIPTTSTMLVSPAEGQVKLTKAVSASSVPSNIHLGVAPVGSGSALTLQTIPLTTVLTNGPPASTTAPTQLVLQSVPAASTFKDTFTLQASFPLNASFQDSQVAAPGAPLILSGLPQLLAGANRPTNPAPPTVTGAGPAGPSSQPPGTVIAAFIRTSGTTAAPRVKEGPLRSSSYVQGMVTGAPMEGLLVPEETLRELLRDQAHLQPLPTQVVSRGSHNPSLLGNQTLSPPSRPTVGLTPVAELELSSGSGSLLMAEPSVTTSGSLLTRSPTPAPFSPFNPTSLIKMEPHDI
Chain of ETV6 (P41212 whole entry): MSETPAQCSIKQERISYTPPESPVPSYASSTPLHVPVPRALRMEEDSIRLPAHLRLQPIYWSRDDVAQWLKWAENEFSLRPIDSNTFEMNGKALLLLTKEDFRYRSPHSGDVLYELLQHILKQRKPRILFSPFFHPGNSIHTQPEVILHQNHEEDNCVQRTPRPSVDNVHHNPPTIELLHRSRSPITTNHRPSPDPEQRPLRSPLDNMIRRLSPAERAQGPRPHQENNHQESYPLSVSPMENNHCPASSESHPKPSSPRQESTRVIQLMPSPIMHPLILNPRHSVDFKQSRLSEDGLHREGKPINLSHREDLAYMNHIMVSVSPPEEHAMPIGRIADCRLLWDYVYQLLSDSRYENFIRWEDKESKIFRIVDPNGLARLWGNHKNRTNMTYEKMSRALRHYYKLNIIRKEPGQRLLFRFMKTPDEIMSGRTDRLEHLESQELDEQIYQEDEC
Chain of CRX (O43186 whole entry): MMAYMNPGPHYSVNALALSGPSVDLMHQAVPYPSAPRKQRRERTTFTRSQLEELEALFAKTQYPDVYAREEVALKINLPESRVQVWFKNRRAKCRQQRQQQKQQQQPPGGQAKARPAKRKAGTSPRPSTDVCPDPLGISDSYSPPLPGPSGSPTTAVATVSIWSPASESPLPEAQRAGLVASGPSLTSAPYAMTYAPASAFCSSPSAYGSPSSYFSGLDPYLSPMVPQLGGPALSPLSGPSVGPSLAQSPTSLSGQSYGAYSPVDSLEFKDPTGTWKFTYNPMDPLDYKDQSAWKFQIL
Chain of ETV1 (P50549 whole entry): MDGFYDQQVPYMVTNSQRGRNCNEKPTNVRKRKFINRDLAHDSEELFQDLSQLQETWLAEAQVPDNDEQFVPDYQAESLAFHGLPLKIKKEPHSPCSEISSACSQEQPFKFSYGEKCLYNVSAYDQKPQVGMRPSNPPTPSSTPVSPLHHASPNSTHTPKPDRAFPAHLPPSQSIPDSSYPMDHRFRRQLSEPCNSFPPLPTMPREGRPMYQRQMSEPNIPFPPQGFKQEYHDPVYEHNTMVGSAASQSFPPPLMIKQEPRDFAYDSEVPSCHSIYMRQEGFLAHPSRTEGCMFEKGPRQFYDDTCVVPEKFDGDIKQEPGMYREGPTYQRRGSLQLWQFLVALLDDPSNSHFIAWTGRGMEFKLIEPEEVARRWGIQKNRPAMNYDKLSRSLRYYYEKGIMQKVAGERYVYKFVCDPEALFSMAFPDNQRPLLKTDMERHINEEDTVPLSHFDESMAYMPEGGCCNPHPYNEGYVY

Take TGATGC: the binding signal in the assay with FEV was 1.44 fold enrichment (6-mer frequency, TF over GST control); with ETV5, 1.49 fold enrichment (6-mer frequency, TF over GST control); in the assay with HSF1, 1.27 fold enrichment (6-mer frequency, TF over GST control); in the assay with SPIC it was 1.72 fold enrichment (6-mer frequency, TF over GST control); with ELF4, 1.66 fold enrichment (6-mer frequency, TF over GST control); with ELK4, 1.6 fold enrichment (6-mer frequency, TF over GST control). Moreover, the binding signal in the assay with ETV2 was 1.49 fold enrichment (6-mer frequency, TF over GST control); in the assay with ELF3 it was 1.71 fold enrichment (6-mer frequency, TF over GST control); in the assay with CRX, 1.34 fold enrichment (6-mer frequency, TF over GST control); with ETV1 it was 1.55 fold enrichment (6-mer frequency, TF over GST control); in the assay with ERF, 1.48 fold enrichment (6-mer frequency, TF over GST control); in the assay with ETV3L it was 1.61 fold enrichment (6-mer frequency, TF over GST control). For the same sequence, the binding signal in the assay with ETS2 is 1.58 fold enrichment (6-mer frequency, TF over GST control); in the assay with SPDEF it was 1.45 fold enrichment (6-mer frequency, TF over GST control); in the assay with ETV7, 1.54 fold enrichment (6-mer frequency, TF over GST control); with ELF5, 1.52 fold enrichment (6-mer frequency, TF over GST control); in the assay with ETV3, 1.67 fold enrichment (6-mer frequency, TF over GST control); in the assay with ETV6 it was 1.52 fold enrichment (6-mer frequency, TF over GST control).
